Experimental data as given in PubChem BioAssay AID743279 (National Center for Advancing Translational Sciences (NCATS), 2014).
Out of some 360,000 compounds screened, about 17,000 (4.7%) were called active. Another 5% or so got no clear call; they are omitted. Cut-off read from the data, not from the text of the source: active = activity change below about -50%; inconclusive = mostly about -30% to -49%; inactive = weaker than that. Many of the other results were omitted from the sample, so actives are more common in it than they were.

Test: qHTS for Inhibitors of Inflammasome Signaling: IL-1-beta AlphaLISA Primary Screen
Conditions: THP-1 LPS/ATP IL-1B secretion, 16 h; at 57.5 µM, active compounds read low
Outline: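 THP-1 cells pretreated 1 hr with compounds (up to 57.5 uM final), then stimulated with LPS (250 ng/mL final) plus ATP (1.25 mM final); secreted IL-1B measured by AlphaLISA after 16 hr, decreased signal indicating inhibition.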
% is set by controls: 0 for no effect and ±100 for the full control effect.

Activity change, inactive:
CSCCC(C(=O)NC(C)(C)C)n1c(-c2ccccc2)nc2ccccc21 (configuration not stated) 15.5%
O=C1OC(OC(=O)c2ccccc2Br)C(N2CCOCC2)=C1Cl (configuration not stated) -12.8%
CC(=O)Nc1ccccc1OC(C)C(=O)N1CCC(C)CC1 (configuration not stated) 26.5%
COc1ccccc1C(=O)NC(CCSC)C(=O)N1CCN(C/C=C/c2ccccc2)CC1 (configuration not stated) -8.53%
O=C1NC[C@@H](CCCCN2CCN(CCc3ccc(O)cc3)C(=O)C2=O)N(CC2CCCCC2)C1=O 24.5%
Cc1cc(C)n(CC(=O)Nc2ccc([N+](=O)[O-])cc2)n1 15.4%
CC1(c2ccccc2)NC(=O)N(CC(=O)Nc2cc(Cl)ccc2N2CCOCC2)C1=O (configuration not stated) 1.47%
CCNc1nc(Oc2ccc(C(=O)OC)cc2)nc(N2CCOCC2)n1 7.61%
COC(=O)[C@]12CCCCC=C1N(CCC1=CCCCC1)C(=O)[C@H](CC(=O)NCC1CCCCC1)C2 -28.6%
Cc1ccc(S(=O)(=O)c2cc3c(=O)n4cccc(C)c4nc3n(CCc3ccccc3)c2=N)cc1C 20.8%
CS(=O)(=O)N1CCc2nc(-c3ccccc3)sc2C1 54.3%
CC(=O)c1ccc(Oc2cc(C)nc(-n3nc(C)cc3C)n2)cc1 46.7%
COc1ccc(S(=O)(=O)N2CCC(C(=O)NCCC(=O)Nc3ccccc3OC)CC2)cc1 2.12%
Cc1ccc(Cc2nnc(SCC(=O)Nc3ccccc3C)[nH]c2=O)cc1 19.7%
CC1Cc2ccccc2N1S(=O)(=O)c1cccc(C(=O)NCC(c2ccco2)N2CCCC2)c1 (configuration not stated) -6.87%
CCOC(=O)[C@]12CCCC=C1N(CCC1=CCCCC1)C(=O)[C@H](CC(=O)NCCCOC)C2 60.5%
COc1ccc(/C=C2/CCCc3ccccc3C2=O)cc1 0%
CCCCn1c(N)c(N(CCOC)C(=O)c2cccc(OCc3ccccc3)c2)c(=O)[nH]c1=O -4.76%
COc1ccc(/C=C2/C(=O)N(c3ccccc3)N=C2C)c(OC)c1 -9.74%
S=c1[nH]nc(/C=C/c2ccccc2)o1 -8.62%
COc1ccc(CCNC(=O)c2c(C)nn(-c3ccccc3)c2Cl)cc1 -6.31%
CC1(C(=O)NCC2CCOCC2)Cc2c(-c3cccc(C(N)=O)c3)ccnc2O1 (configuration not stated) 40.9%
O=S(=O)(N1CCCCC1)N1CCNCC1 18.8%
CC1(Oc2ccc(Cl)cc2)CCN(Cc2csc3ccccc23)C1 (configuration not stated) 17.7%
O=S1(=O)CC(N2CCC(Cc3ccccc3)CC2)CN1Cc1ccccc1 (configuration not stated) 21.9%
CCOc1ccccc1Oc1cn[nH]c1-c1ccc(OC)cc1O 18.7%
Cc1cccc(CN2CCN(C3CN(Cc4cn(Cc5cc(C)cc(C)c5)nn4)S(=O)(=O)C3)CC2)c1 (configuration not stated) -18.8%
CCn1c(NCCc2ccc(OC)c(OC)c2)nc2c1c(=O)n(C)c(=O)n2C 5.08%
CN1CCN(C(=O)c2ccc(-c3cc4nc(NCc5cccnc5)n(C)c(=O)c4s3)cc2)CC1 -15.2%
CC(=O)NCCc1ccc(S(=O)(=O)N(C)C2CCS(=O)(=O)C2)cc1 (configuration not stated) 0%
Cc1cc(C)nc(SCc2ccccc2C#N)n1 -12.7%
COc1ccc(-c2[nH]ncc2/C=N/NC(=O)c2cc(Br)ccc2O)c(OC)c1 86.3%
O=C(c1cccs1)C1C(c2ccc(Br)cc2)NC(=S)NC1(O)C(F)(F)F (configuration not stated) -6.17%
COc1ccc(CNC(=O)c2ccc(-c3cccnc3)c3ccoc23)cc1OC -14.6%
Cc1ccc(S(=O)(=O)C2C(=O)NC3(C)CC2c2ccccc2O3)cc1 (configuration not stated) 12.4%
CN1CCN(CCNC(=O)Nc2ccccc2[N+](=O)[O-])CC1 -9.61%
Cn1c(CNC(=O)c2ccco2)nnc1SCC(=O)N1CCN(c2ccccc2)CC1 52%
Cc1cc(OCCCC(=O)Nc2cc(S(=O)(=O)N3CCOCC3)ccc2N2CCOCC2)ccc1Cl -1.02%
O=C(COc1ccc(Cl)cc1)NCCS(=O)(=O)N1CCN(c2ccc(F)cc2)CC1 0.652%
Cc1cccc(C)c1Cn1c(C)c(C(=O)NCc2cccc(Cl)c2)sc1=O -13.4%
NC1=NC(=O)S/C1=C\c1ccc(O)cc1 -9.74%
CCC(C(=O)NC(C)(C)C)n1c(-c2ccccc2)nc2ccccc21 (configuration not stated) 3.76%
COc1ccc(CNC(=O)COC(=O)C2=Cc3ccccc3OC2)cc1 1.65%
Cc1ccc(-c2nc3ccc(Cl)cn3c2Cc2ccccc2)cc1 -3.47%
COc1ccc(NC(=O)c2cc(=O)[nH]c3ccccc23)cc1S(=O)(=O)N1CCOCC1 -13.1%

Activity change, active:
CCn1ccnc1CN1CCCC(C(=O)c2ccc3c4c(cccc24)CC3)C1 (configuration not stated) -69.4%
CCOC(=O)CCc1c(C)c(C#N)c2[nH]c3ccccc3n2c1=O -90.1%
C=CCSc1nsc(NC(=O)Nc2cccc(C(C)=O)c2)n1 -100%
Cc1[nH]c2ccccc2c1/C=C(/C#N)C(=O)NC(C)C -99.8%
CCn1c2ccccc2c2cc(NC(=O)CNC)ccc21 -85.6%
CC(C)(C)c1cc(=O)n2c(nc3ccccc32)[nH]1 -74.5%
CCc1ccc(OCC(=O)NCC(c2ccc(Cl)cc2)N2CCCCC2)cc1 (configuration not stated) -99.8%
CCCC(O)(CCC)C(=O)NN(C(=O)CCl)c1cccc(C)c1 -219%
COc1cc(/C=N/O)cc(Br)c1OCc1cccc(Cl)c1 -101%
CCN(CC)P(=O)(Nc1ccc(SC(F)F)cc1)c1ccc(N(C)C)cc1NC(=O)c1ccco1 (configuration not stated) -50.2%
Oc1cc2c(cc1O)CN(C(=S)NCCc1ccc(Cl)cc1)CCC2 -66.9%
O=C(Nc1ccc(N2CCN(C(=O)c3ccccc3)CC2)c(Cl)c1)c1cccnc1 -81.2%
